Experimental findings from PubChem BioAssay (EPA / NIEHS) are described below.

The target in assay [1] is Paired box protein Pax-6 (Homo sapiens) (UniProt P26367). As to the kind of experiment: ATG_Pax6_CIS: Attagene CIS-FACTORIAL HepG2 Assay for human Paired Box 6 (PAX6) (AID 2282956). As to conditions: HepG2 CIS-FACTORIAL PAX6 reporter transcription, RNA readout; actives raise or lower the signal. In short, it runs like this:
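Transient MRTU transfection of HepG2 → compound exposure 24 h → TriZol RNA, oligo(dT) RT → PCR, 6-FAM primer extension, HpaI cut → capillary electrophoresis; activity fitted both directions against DMSO.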

Assay [2] can be described thus: ATG_PXRE_CIS: Attagene CIS-FACTORIAL HepG2 Assay for human Pregnane X Receptor Element (PXRE) (AID 2282957). The conditions noted are these: HepG2 Attagene CIS-FACTORIAL PXRE reporter, mRNA; actives raise or lower the signal. The gist of the method: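 Cells: HepG2, transiently transfected reporter units under cis promoter control. Exposure: 24 h. Detection: reporter mRNA via RT-PCR/CE fluorescence; bidirectional fitting, DMSO-referenced.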

Assay [3] in a line: ATG_PPRE_CIS: Attagene CIS-FACTORIAL HepG2 Assay for human Peroxisome Proliferator-activated Response Element (PPRE) (AID 2282958). The conditions noted are these: HepG2 PPRE cis-element reporter, Attagene transcription factor profiling; actives raise or lower the signal. In short, it runs like this: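 Cells are first transfected transiently with the multiplexed reporter library, then dosed for 24 h. Total RNA is reverse-transcribed, amplified, fluorescently end-labeled and HpaI-cut before capillary electrophoresis; activity is fitted bidirectionally against DMSO controls.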

The nature of assay [4]: ATG_RORE_CIS: Attagene CIS-FACTORIAL HepG2 Assay for human RAR-related Orphan Receptor Element (RORE) (AID 2282959). The conditions noted are these: HepG2 Attagene cis-factorial RORE reporter, mRNA; actives raise or lower the signal. In short, it runs like this:
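Cells were HepG2 carrying transfected cis-regulated reporter constructs, dosed for 24 hours. Total RNA was reverse-transcribed and reporter cDNA amplified, fluorescently labeled and sized by capillary electrophoresis. Activity was fitted bidirectionally relative to DMSO.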

Assay [5] can be described thus: ATG_Sox_CIS: Attagene CIS-FACTORIAL HepG2 Assay for human SRY-box transcription factor (SOX) (AID 2282960). As to conditions: HepG2 Attagene cis-factorial SOX reporter, mRNA; actives raise or lower the signal. The gist of the method: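 Transient MRTU transfection of HepG2; 24 h compound incubation; TriZol RNA, oligo(dT) RT, PCR, 6-FAM primer extension, HpaI cut, CE. Bidirectional fit, DMSO = baseline.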

A short description of assay [6]: ATG_SREBP_CIS: Attagene CIS-FACTORIAL HepG2 Assay for human Sterol Regulatory Element Binding (SREBP) (AID 2282962). The conditions noted are these: HepG2 Attagene cis-factorial SREBP reporter, mRNA; actives raise or lower the signal. In short, it runs like this: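 Transfected HepG2 (cis-regulated reporter library, endogenous TFs) → compound 24 h → total RNA → oligo(dT) RT → reporter-specific PCR → FAM primer extension, HpaI cut → CE fluorescence. Fit bidirectional vs DMSO.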

For assay [7], the target named is Signal transducer and activator of transcription 3 (Homo sapiens) (UniProt P40763). The assay can be described thus: ATG_STAT3_CIS: Attagene CIS-FACTORIAL HepG2 Assay for human Signal Transducer and Activator of Transcription 3 (STAT3) (AID 2282963). As to conditions: HepG2, Attagene cis-factorial STAT3 reporter transcription; actives raise or lower the signal. The gist of the method: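 Values derive from bidirectional fits relative to DMSO of reporter mRNA levels, measured by RT-PCR with capillary electrophoresis, in HepG2 cells carrying transiently transfected cis-regulated reporter units and exposed 24 h.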

Assay [8] can be described thus: ATG_TA_CIS: Attagene CIS-FACTORIAL HepG2 Assay for human TA Basal Promoter (AID 2282964). As to conditions: HepG2 Attagene CIS-factorial TA basal promoter reporter; actives raise or lower the signal. In short, it runs like this: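 HepG2 cells transiently transfected with multiplexed cis-promoter reporter units, dosed 24 h. Reporter mRNA measured by RT-PCR, 6-FAM labelling, HpaI digestion and capillary electrophoresis; bidirectional fit versus DMSO baseline, serving as background control.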

The nature of assay [9]: ATG_TCF_b_cat_CIS: Attagene CIS-FACTORIAL HepG2 Assay for human T-Cell-Factor with beta-catenin (TCF/b-cat) (AID 2282965). As to conditions: HepG2 TCF/beta-catenin cis-reporter transcription, actives raise or lower the signal. In short, it runs like this:
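Cells of the HepG2 line carry transiently transfected reporter units whose promoters respond to endogenous factors. Twenty-four hours post-dosing, reporter mRNA induction is measured by fluorescent RT-PCR and capillary electrophoresis, with DMSO as baseline.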

Assay [10] can be described thus: ATG_TAL_CIS: Attagene CIS-FACTORIAL HepG2 Assay for human TAL Basal Promoter (AID 2282966).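 Note: background control endpoint measuring basal TAL promoter reporter mRNA not a specific factor.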 The conditions noted are these: HepG2 Attagene cis-factorial TAL promoter reporter; actives raise or lower the signal. The gist of the method: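 RT-PCR plus capillary electrophoresis quantifies reporter mRNA induction in transiently transfected HepG2 cells after 24 h chemical treatment. DMSO serves as negative control and baseline for bidirectional fitting.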

Assay [11] in a line: ATG_TGFb_CIS: Attagene CIS-FACTORIAL HepG2 Assay for human Transforming Growth Factor (TGF) (AID 2282967). The conditions noted are these: HepG2 Attagene CIS TGFb reporter, mRNA transcription; actives raise or lower the signal. The gist of the method: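 HepG2 cells transiently transfected with cis-promoter-driven multiplexed reporter units; 24 h compound exposure. Reporter mRNA measured by RT-PCR, 6-FAM labeling, HpaI digestion and capillary electrophoresis; bidirectional fit versus DMSO baseline.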

The nature of assay [12]: ATG_VDRE_CIS: Attagene CIS-FACTORIAL HepG2 Assay for human Vitamin D Receptor Element (VDRE) (AID 2282968). As to conditions: HepG2 VDRE cis-reporter transcription, actives raise or lower the signal. The gist of the method: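 Cell-based multiplexed reporter format in human liver HepG2 cells, 24 h post-dose. Fluorescence from capillary electrophoresis of reporter cDNA gives the signal, with DMSO as negative control and baseline.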

The target in assay [13] is Estrogen receptor (Homo sapiens) (UniProt P03372). The assay can be described thus: ATG_ERa_TRANS: Attagene TRANS-FACTORIAL HepG2 Assay for human Estrogen Receptor alpha (ERa) (AID 2282970; active = hit-call score of the fitted dose curve at least 0.9, where 1 is the maximum). The conditions noted are these: HepG2 Attagene TRANS ERa GAL4 reporter, mRNA. The gist of the method:
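Cells: HepG2, transiently transfected. Construct: GAL4-UAS reporter units regulated by exogenous NR-Gal4 chimeras. Time: 24 h. Detection: reporter mRNA by RT-PCR, capillary electrophoresis, fluorescence. Baseline: DMSO, upward fitting.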

Assay [14] concerns the target X-box-binding protein 1 (Homo sapiens) (UniProt P17861). The assay can be described thus: ATG_Xbp1_CIS: Attagene CIS-FACTORIAL HepG2 Assay for human X-box Binding Protein 1 (XBP1) (AID 2282972). As to conditions: HepG2 XBP1 cis-element reporter, Attagene multiplex; actives raise or lower the signal. The gist of the method: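 HepG2, transient MRTU transfection (cis-promoter driven), 24 h compound exposure. Total RNA → oligo(dT) RT → PCR → 6-FAM labeling → HpaI cut → CE. Bidirectional fit vs DMSO.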

A short description of assay [15]: ATG_M_19_TRANS: Attagene TRANS-FACTORIAL HepG2 Assay for M19 Transcription Factor (Internal Marker) (AID 2282974; active = hit-call score of the fitted dose curve at least 0.9, where 1 is the maximum). The conditions noted are these: HepG2 Attagene TRANS-FACTORIAL M19 internal marker reporter. In short, it runs like this: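 Cells: human HepG2, transiently transfected with multiplexed reporter transcription units. Exposure: 24 h. Detection: RT-PCR of reporter mRNA with capillary electrophoresis. Analysis: gain-of-signal vs DMSO.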

Assay [16] has as its target Estrogen-related receptor gamma (Homo sapiens) (UniProt P62508). The assay can be described thus: ATG_ERRg_TRANS: Attagene TRANS-FACTORIAL HepG2 Assay for human Estrogen-Related Receptor gamma (ERRg) (AID 2282977; active = hit-call score of the fitted dose curve at least 0.9, where 1 is the maximum;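 note: hits increase reporter signal over DMSO so potencies reflect activators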). The conditions noted are these: HepG2 Attagene TRANS reporter, ERRg transactivation. The gist of the method: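 HepG2 cells transiently transfected with multiplexed GAL4-UAS reporter units and chimeric NR-Gal4 constructs were exposed to test chemicals for 24 h. Reporter mRNA was measured by RT-PCR, 6-FAM primer extension, HpaI digestion and capillary electrophoresis; gain-of-signal versus DMSO.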

Assay [17] deals with Nuclear receptor subfamily 1 group I member 3 (Homo sapiens) (UniProt Q14994). As to the kind of experiment: ATG_CAR_TRANS: Attagene TRANS-FACTORIAL HepG2 Assay for human Constitutive Androstane Receptor (CAR) (AID 2282969; active = hit-call score of the fitted dose curve at least 0.9, where 1 is the maximum;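 note: activators raise reporter mRNA above DMSO so AC50 marks induction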). As to conditions: HepG2 Attagene TRANS-FACTORIAL CAR reporter. The gist of the method:
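HepG2 cells transiently transfected with GAL4-UAS reporter units; TRANS format reads activity of exogenous chimeric NR-Gal4 protein. After 24 h dosing, reporter mRNA quantified by RT-PCR, 6-FAM labelling and capillary electrophoresis; gain of signal fitted against DMSO.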

Assay [18] in a line: ATG_GAL4_TRANS: Attagene TRANS-FACTORIAL HepG2 Assay for GAL4 (Internal Marker) (AID 2282976; active = hit-call score of the fitted dose curve at least 0.9, where 1 is the maximum). The conditions noted are these: HepG2 Attagene TRANS GAL4 internal marker reporter. In short, it runs like this: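 In transfected human HepG2 liver cells dosed 24 h, GAL4 reporter mRNA serves as a baseline marker. Detection by RT-PCR with fluorescent capillary electrophoresis, activity fitted upward relative to DMSO.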

Records with an inconclusive call do not appear. Activity calls are given as the source filed them. Rule for the calls, unless noted: active = hit-call score of the fitted dose curve at least 0.9, where 1 is the maximum; inactive = score below 0.9.

Sequence of X-box-binding protein 1 (Homo sapiens) (P17861 whole entry, looked up): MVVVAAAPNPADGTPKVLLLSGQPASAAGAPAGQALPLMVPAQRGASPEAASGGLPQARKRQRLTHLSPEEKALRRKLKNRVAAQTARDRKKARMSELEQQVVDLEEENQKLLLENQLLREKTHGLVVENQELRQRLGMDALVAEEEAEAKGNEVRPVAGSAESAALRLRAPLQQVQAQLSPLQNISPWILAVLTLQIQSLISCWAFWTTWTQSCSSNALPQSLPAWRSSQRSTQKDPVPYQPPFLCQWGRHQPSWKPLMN
Sequence of Signal transducer and activator of transcription 3 (Homo sapiens) (P40763 whole entry, looked up): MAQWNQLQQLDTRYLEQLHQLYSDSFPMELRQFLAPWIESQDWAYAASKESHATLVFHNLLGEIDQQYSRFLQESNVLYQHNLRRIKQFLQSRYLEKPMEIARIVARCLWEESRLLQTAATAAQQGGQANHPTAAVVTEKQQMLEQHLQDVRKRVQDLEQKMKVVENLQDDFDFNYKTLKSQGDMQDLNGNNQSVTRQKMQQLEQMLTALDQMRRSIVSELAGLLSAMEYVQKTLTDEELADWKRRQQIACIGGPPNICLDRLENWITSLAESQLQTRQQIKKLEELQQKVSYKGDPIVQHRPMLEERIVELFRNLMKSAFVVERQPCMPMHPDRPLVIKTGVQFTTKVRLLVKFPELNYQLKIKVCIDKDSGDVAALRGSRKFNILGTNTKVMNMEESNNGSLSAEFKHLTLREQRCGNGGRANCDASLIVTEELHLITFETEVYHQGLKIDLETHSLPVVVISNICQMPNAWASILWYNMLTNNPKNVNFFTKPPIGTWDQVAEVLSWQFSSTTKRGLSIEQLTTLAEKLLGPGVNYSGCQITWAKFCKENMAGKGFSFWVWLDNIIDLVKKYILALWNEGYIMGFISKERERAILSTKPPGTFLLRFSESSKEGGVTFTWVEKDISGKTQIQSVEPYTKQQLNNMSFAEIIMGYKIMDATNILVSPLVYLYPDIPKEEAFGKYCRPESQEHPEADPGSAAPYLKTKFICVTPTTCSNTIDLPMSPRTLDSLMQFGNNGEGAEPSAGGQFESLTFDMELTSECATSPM
Sequence of Estrogen receptor (Homo sapiens) (P03372 whole entry, looked up, the tested form may be a part): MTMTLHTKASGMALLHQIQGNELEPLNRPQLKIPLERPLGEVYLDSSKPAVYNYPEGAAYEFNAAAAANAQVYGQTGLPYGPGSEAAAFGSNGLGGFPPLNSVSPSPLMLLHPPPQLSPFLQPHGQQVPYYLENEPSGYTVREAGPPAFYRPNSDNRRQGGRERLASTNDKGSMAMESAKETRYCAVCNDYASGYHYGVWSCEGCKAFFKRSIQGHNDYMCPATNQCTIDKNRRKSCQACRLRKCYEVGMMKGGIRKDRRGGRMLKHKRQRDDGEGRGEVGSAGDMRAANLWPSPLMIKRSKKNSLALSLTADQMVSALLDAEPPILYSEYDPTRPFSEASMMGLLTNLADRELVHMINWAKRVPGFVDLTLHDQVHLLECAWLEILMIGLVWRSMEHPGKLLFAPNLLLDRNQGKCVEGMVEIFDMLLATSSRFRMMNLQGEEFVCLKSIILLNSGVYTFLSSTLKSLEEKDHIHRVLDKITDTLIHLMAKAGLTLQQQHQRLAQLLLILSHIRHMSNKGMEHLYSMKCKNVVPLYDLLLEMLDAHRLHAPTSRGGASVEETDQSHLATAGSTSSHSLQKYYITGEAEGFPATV
Sequence of Paired box protein Pax-6 (Homo sapiens) (P26367 whole entry, looked up): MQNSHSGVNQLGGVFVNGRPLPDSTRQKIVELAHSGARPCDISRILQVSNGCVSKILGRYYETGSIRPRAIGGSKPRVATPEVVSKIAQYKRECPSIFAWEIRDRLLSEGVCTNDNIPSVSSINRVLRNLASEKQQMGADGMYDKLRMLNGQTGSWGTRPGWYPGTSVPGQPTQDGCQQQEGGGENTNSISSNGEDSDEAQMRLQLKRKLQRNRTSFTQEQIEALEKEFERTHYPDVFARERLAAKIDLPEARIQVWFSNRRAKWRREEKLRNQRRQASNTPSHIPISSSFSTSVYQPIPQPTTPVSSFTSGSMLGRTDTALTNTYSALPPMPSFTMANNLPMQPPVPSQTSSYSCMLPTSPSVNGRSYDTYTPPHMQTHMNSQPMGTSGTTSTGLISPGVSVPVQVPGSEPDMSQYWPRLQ
Sequence of Estrogen-related receptor gamma (Homo sapiens) (P62508 whole entry, looked up, the tested form may be a part): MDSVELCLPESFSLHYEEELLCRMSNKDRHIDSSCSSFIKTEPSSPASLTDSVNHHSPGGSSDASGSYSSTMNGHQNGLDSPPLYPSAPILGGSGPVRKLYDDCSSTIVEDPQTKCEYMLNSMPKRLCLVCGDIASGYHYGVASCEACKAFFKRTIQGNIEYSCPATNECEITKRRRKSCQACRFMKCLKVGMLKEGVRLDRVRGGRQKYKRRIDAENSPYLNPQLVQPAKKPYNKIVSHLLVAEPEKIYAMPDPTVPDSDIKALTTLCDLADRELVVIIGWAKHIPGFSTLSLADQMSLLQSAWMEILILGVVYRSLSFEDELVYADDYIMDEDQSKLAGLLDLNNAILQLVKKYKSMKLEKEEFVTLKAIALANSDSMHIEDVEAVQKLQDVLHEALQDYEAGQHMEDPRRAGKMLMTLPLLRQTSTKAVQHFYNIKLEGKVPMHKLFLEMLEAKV
Sequence of Nuclear receptor subfamily 1 group I member 3 (Homo sapiens) (Q14994 whole entry, looked up, the tested form may be a part): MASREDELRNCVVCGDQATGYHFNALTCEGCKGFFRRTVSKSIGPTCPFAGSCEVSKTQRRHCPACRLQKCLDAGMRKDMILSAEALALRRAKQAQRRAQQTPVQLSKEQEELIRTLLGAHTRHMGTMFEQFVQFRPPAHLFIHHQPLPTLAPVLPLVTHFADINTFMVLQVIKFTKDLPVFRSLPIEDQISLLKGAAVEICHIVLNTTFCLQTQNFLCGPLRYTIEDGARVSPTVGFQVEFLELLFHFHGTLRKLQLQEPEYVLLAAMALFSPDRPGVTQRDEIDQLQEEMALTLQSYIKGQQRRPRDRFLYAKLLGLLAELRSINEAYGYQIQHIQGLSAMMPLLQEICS

`CCCCCCCC/C=C\CCCCCCCC(=O)OCCO`: the outcome in [1], in assay [3], in assay [4], in assay [5], in [6] and in assay [7] was inactive. Also, the compound was called inactive in assay [8], in assay [9], in assay [10], in [11], in assay [12] and in [13]. Moreover, the outcome in assay [14] and in [15] was inactive. Moreover, in assay [2], the AC50 was 12.8 µM (active).

`c1ccc(-c2ccccn2)nc1`: the compound was called inactive in assay [1], in assay [2], in assay [3], in [4], in assay [5] and in assay [6]. For the same compound, the compound was called inactive in [7], in [8], in assay [10], in assay [11], in assay [12] and in assay [13]. For the same compound, the compound was classed as inactive in assay [14] and in assay [16].

Take `Cc1cccc(N(C)C(=S)Oc2ccc3ccccc3c2)c1`: the compound was called inactive in assay [1], in assay [5], in [6], in assay [7], in assay [8] and in [10]. The compound was classed as inactive in assay [17], in assay [14] and in assay [18]. Also, the AC50 is 0.61 µM (active) in [2]; 24.4 µM (active) in [3]; 20.5 µM (active) in assay [4]; 9.03 µM (active) in assay [11]; 1.11 µM (active) in assay [12]; 3.78 µM (active) in assay [13].

Regarding `CCCCCCCCCCCCCCCC(=O)OCC`, the compound was classed as inactive in [1], in assay [3], in assay [4], in [5], in [6] and in assay [7]. The outcome in [8], in assay [10], in assay [11], in assay [13], in [14] and in assay [15] was inactive. In addition, the result in assay [18] was inactive. In addition, the half-maximal activity concentration (AC50) in assay [2] was 31.1 µM (active).

Broadly, the AC50 is the concentration at which the activity in the assay is half-maximal.
